Inconclusive results are not listed. Calls of active or inactive are those of the source. Calls come from the whole dose curve.
test: p53 small molecule agonists, cell-based qHTS assay: qHTS cell viability counter screen (AID 1963581); conditions: p53RE-bla HCT-116 viability, ATP luminescence, 16 h; series mostly up to 66 µM; activity change, negative = cytotoxicity: at the top concentration; note: nearly all actives have a fitted effect of over 45% in size
Text: National Center for Advancing Translational Sciences [NCATS]
Division of Preclinical Innovation [DPI]
U.S. Environmental Protection Agency [EPA]
National Institutes of Environmental Health Sciences [NIEHS]
National Toxicology Program [NTP]
U.S. Food and Drug Administration [FDA]
p53, a tumor suppressor protein, is activated following cellular insult, including DNA damage and other cellular stresses. The activation of p53 regulates cell fate by inducing DNA repair, cell cycle arrest, apoptosis, or cellular senescence. The activation of p53, therefore, is a good indicator of DNA damage and other cellular stresses. The CellSensor p53RE-bla HCT-116 cell line (Invitrogen) contains a stably integrated beta-lactamase reporter gene under control of the p53 response elements. The activation of the reporter gene under culture conditions can be detected by fluorescence intensity. This cell line was used to screen the Tox21 compound library in a 1536-well plate format and to identify agonists that activate the p53 signaling pathway. The cytotoxicity of the Tox21 compound library against the p53 RE-bla HCT-116 cell line was tested in parallel by measuring the intra cellular ATP content in the same wells.
Tox21 Assay Protocol Summary:
The p53RE-bla cells were dispensed at 4,000 cells/5 ul/well in 1536-well black wall/clear bottom plates using a Multidrop dispenser. After the assay plates were incubated at a 37 C/5% CO2 incubator for 5 hours, 23 nL of compounds dissolved in DMSO, positive controls or DMSO only was transferred to the assay plate by a pin tool. The plates were incubated at 37 C for 16 hours. After 1 uL of LiveBLAzerTM B/G FRET substrate was added using a Flying Reagent Dispenser, the plates were incubated at room temperature for 2 hours, and fluorescence intensity was measured by an Envision plate reader. For cell viability readout that measures cytotoxicity, 4 ul/well of CellTiter-Glo reagent was added into the assay plates using a Flying Reagent Dispenser. After 30 min incubation at room temperature, the luminescence intensity in the plates was measured using a ViewLux plate reader.
% is set by controls: 0 for no effect and ±100 for the full control effect.

Row | SMILES | activity change, negative = cytotoxicity | Potency
1 | c1cnccn1 | -17.3% (inactive) | –
2 | CCc1ccc(C)nc1 | -3.88% (inactive) | –
3 | c1ccc2cc3c4ccccc4c4ccccc4c3cc2c1 | 11.3% (inactive) | –
4 | O=C1CCCCCCCCCCCCCCCO1 | -4.52% (inactive) | –
5 | CC1=CCC(C(C)(C)O)CC1 (stereo not given) | – | inactive
6 | CC1(C)[C@H](C(=O)OCc2cccc(Oc3ccccc3)c2)[C@@H]1C=C(Cl)Cl | 2.71% (inactive) | –
7 | Nc1c(NC/C=C\COc2cc(CN3CCCCC3)ccn2)c(=O)c1=O | -0.902% [at 13.5 µM] (inactive) | –
8 | CCCCCCCCCCCCCC | 18% (inactive) | –
9 | CC(=O)N[C@@H](Cc1ccc(O)cc1)C(=O)O | -19.6% [at 30.3 µM] (inactive) | –
10 | CCCC(=O)OCc1ccccc1 | -14.4% (inactive) | –
11 | CC(c1cc2ccccc2s1)N(O)C(N)=O (stereo not given) | – | inactive
12 | CCCCOCCOCCOCCCC | -3.8% (inactive) | –
13 | NCCN1CCNC1=O | 5.63% (inactive) | –
14 | CC1(C)[C@@H]2CC[C@]3(C2)[C@@H]1C(=O)CCC3(C)C | -6.17% (inactive) | –
15 | O=C(Nc1ccc(Cl)cc1)Nc1ccc(Cl)c(Cl)c1 | – | inactive
16 | CC(=O)Oc1cccc(O)c1 | 1.18% [at 30.3 µM] (inactive) | –
17 | C=Cc1ccccn1 | 12.6% (inactive) | –
18 | O=S(=O)(O)c1ccccc1O | 1.97% (inactive) | –
19 | CCCCC(C)C(=O)O (stereo not given) | -5.92% (inactive) | –
20 | O=C(COc1ccc(Cl)cc1)N1CCN(Cc2ccc3c(c2)OCO3)CC1 | – | inactive

Row | SMILES | activity change, negative = cytotoxicity | Potency
21 | CCCCCCOC(=O)CC | -11.3% (inactive) | –
22 | NC(=O)CCCCC(N)=O | 6.07% (inactive) | –
23 | CC(C)C(=O)c1c(C(C)C)nn2ccccc12 | 16.1% [at 30.3 µM] (inactive) | –
24 | O=Cc1ccc(Cl)c(Cl)c1 | 8.85% (inactive) | –
25 | Cc1ccc2ccccc2c1[N+](=O)[O-] | 2.59% (inactive) | –
26 | O=[N+]([O-])c1ccccc1CCO | 5.49% (inactive) | –
27 | CC(C)CC(O)CC(C)C | 6.43% (inactive) | –
28 | O=C(O)CN(CCN(CC(=O)O)CC(=O)O)CCN(CC(=O)O)CC(=O)O | -11.9% [at 13.5 µM] (inactive) | –
29 | CCCCCCCCCCCCCCO | – | inactive
30 | NCC1(Cc2noc(=O)[nH]2)CCCCC1 | 9.16% (inactive) | –
31 | CCC(C)c1ccccc1 (stereo not given) | -0.0557% (inactive) | –
32 | CCOc1ccccc1OCC | 9.51% (inactive) | –
33 | Cn1cnc([N+](=O)[O-])c1Sc1ncnc2nc[nH]c12 | -36.1% [at 30.3 µM] (inactive) | –
34 | Fc1ccccc1-c1ccccc1 | -8.39% (inactive) | –
35 | CN(C)CCCNCCCN | 3.19% (inactive) | –
36 | CCOC(=O)[C@H](CCc1ccccc1)N[C@@H](C)C(=O)N1Cc2ccccc2C[C@H]1C(=O)O | – | inactive
37 | CC1CCC(C(C)C)C(O)C1 (stereo not given) | – | inactive
38 | CCC(C)=O | -1.29% (inactive) | –
39 | O=C(O)CCCCCCCCCCCC(=O)O | – | inactive
40 | COc1nc(C)nc(NC(=O)NS(=O)(=O)c2ccccc2OCCCl)n1 | 6.2% (inactive) | –

From PubChem BioAssay (Tox21)
